Assay outcomes as filed in PubChem.
AmpC detergent – blocks E. coli AmpC beta-lactamase in detergent assay; P00811; AmpC hydrolysis of nitrocefin, absorbance 480 nm, 0.01% Triton; Potency, µM (titrated, usually from 114 µM), inactives show top-dose activity change, negative = inhibition, hits mostly inhibitors; 0.041% of 370,000 active; AID 485294;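 further: 0% = no-compound wells and -100% = no-enzyme wells; nearly all actives have a fitted effect of over 25% in size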
Target sequence (P00811 whole entry, looked up): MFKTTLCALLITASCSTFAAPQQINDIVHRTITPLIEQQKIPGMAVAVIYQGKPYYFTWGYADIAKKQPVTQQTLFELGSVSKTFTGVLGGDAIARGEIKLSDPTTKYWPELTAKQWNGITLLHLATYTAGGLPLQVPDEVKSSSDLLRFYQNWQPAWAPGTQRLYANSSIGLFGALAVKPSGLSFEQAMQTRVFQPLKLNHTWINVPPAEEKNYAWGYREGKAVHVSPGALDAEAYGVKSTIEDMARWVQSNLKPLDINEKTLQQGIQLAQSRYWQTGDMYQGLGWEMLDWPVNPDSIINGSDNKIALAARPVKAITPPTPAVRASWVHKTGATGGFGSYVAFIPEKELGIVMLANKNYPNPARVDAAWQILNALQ
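AmpC (5.3 nM in the dispensed reagent) in 20 mM phosphate pH 7.0 with 0.01% (detergent screen) or 0.0001% Triton X-100 was preincubated with compounds for 15 min at room temperature. Nitrocefin was then added from an 800 uM solution, and hydrolysis was followed at 480 nm.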
Vaccinia Venus – vaccinia inhibition (Venus reporter). 0.46% of 330,000 active. AID 720580. Potency, µM (doses to about 36.5 µM), inactives show top-dose activity change, negative = inhibition, most hits filed as inhibitors. Vaccinia virus Venus reporter expression, fluorescence; calls by dose curve; tested in A549 cells; further: nearly all actives have a fitted effect of over 30% in size
AmpC inh no detg – blocks E. coli AmpC beta-lactamase in detergent-free assay; Potency, µM (highest dose often 57.1 µM), without a hit: at the top dose activity change, negative = inhibition, usual class: inhibitors; P00811; AID 485341; AmpC nitrocefin hydrolysis, absorbance 480 nm, 0.0001% Triton; 0.52% of 330,000 active;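 further: plate controls were no compound for no effect and no enzyme for full effect; nearly all actives have a fitted effect of over 20% in size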
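AmpC (5.3 nM in the dispensed reagent) in 20 mM phosphate pH 7.0 with 0.01% (detergent screen) or 0.0001% Triton X-100 was preincubated with compounds for 15 min at room temperature. Nitrocefin was then added from an 800 uM solution, and hydrolysis was followed at 480 nm.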
Vaccinia mCherry – vaccinia inhibition (mCherry reporter) | 0.63% of 310,000 active | Vaccinia virus mCherry reporter infection, fluorescence | Potency, µM (doses to about 36.5 µM), inactives show at the highest dose activity change, negative = inhibition, hits mostly inhibitors; calls by dose curve; tested in A549 cells; further: nearly all actives have a fitted effect of over 35% in size
* hit, by the source's call; i = inactive; u = inconclusive; x = no result shown; + = active, no number; ! = not confirmed by another sample; [ ] = another dose, or the depositor's remark. Compounds with a hit are over-represented: about 1.1% of the library has one in this group of screens. Unless noted, the call rests on the fitted dose curve; in most records, active means well fitted curve in the direction sought with a large enough effect; inconclusive means small, poorly fitted or top-dose-only effect, or another doubt; inactive means no such curve, though single readings can be large; an effect the other way counts as inactive or inconclusive. Unless noted, on the % scale 0 is the no-effect control and ±100 the full control effect; potency means the concentration at half of the fitted maximal effect.

SMILES	AmpC detergent	Vaccinia Venus	AmpC inh no detg	Vaccinia mCherry
Cc1cccc(C(=O)NCc2nc(-c3cccc(NC(=O)C4CCCN(C)C4)c3)oc2C)n1 (stereo not drawn)	x	1.1%	x	-13.3%
CCc1ccc(OCCn2c(C3CC(=O)N(Cc4ccc(F)cc4)C3)nc3ccccc32)cc1 (stereo not drawn)	10.3%	11.2µM*	x	u
CCCCCOc1ccc(Br)cc1CSC(=N)N	0.8%	11.2µM*	2.0%	u
O=S1(=O)C=C(Sc2nc3ccccc3s2)c2ccccc21	-7.0%	u	u	14.1µM*
Fc1ccc(CSc2nncn2NC/C=C/c2ccccc2)cc1	-0.2%	-11.2%	7.08µM*	x
CN(C)c1ccc(C(=C2C=CC(=[N+](C)C)C=C2)c2ccc(N(C)C)cc2)cc1	x	10µM*	x	234.8%
Cn1nnnc1Sc1ncnc2scc(-c3ccc(Cl)cc3)c12	5.1%	x	-13.5%	x
CC(C)(C)OC(=O)N1CCC(c2c(C(=O)NCCN3CCC(Cc4ccccc4)CC3)cnn2-c2ccccc2)CC1	-7.3%	11.2µM*	x	u
NC(=S)N=Nc1c(O)n(CCCl)c2ccc(Br)cc12	6.1%	u	-39.9%	u
COc1cc(CN2CCC3(CC2)c2ccccc2[C@@H](NC(=O)c2ccccc2OC)[C@@H]3O)ccc1F	x	-23.8%	x	-23.0%
Cc1nc(CC(=O)N2CCC(n3c(C4CCC4)nc4cccnc43)CC2)cs1	x	-9.2%	x	-0.2%
COC(=O)[C@@H]1C[C@@H](NC(=O)c2ccc(C(F)(F)F)cc2)CN1Cc1cccc(O)c1	x	0.8%	x	-1.7%
CC(NC(=O)CN1C(=O)NC(Cc2ccccc2)(Cc2ccccc2)C1=O)C12CC3CC(CC(C3)C1)C2 (stereo not drawn)	u	u	-5.3%	10µM*
C/C(=N/Nc1ccnc2cc(Cl)ccc12)c1ccc(O)cc1	-2.4%	u	-32.3%	u
S=c1[nH]nc(Nc2cccc3ccccc23)s1	-5.6%	-1.8%[7.34 µM]	28.2µM*	-13.2%[7.34 µM]
Nc1c2ccccc2nc2ccccc12	0.3%	10µM*	-36.1%	u
CCN1CCN(C(=O)c2cc3c(=O)n(C)c4ccccc4c3n2C)CC1	u	7.7%	11.2µM*	7.2%
COc1ccccc1CNc1ncnc2sc(C(=O)N(C)C(C)C)c(C)c12	x	-11.8%	x	-17.5%
CC1=C(C(=O)NCc2ccc(Cl)cc2)C2(CCC(C)CC2)OC1=O (stereo not drawn)	0.9%	-13.9%	35.8%	-5.1%
O=C(COC(=O)C12CC3CC(CC(Br)(C3)C1)C2)Nc1c(F)cccc1F	x	x	-29.1%	x
CCCCN(C)C(=O)CS(=O)(=O)Cc1nc(-c2cccc(OC)c2)oc1C	u	-15.6%	11.2µM*	i
CCOC(=O)c1ccc(Nc2nc3ccccc3nc2NS(=O)(=O)c2ccc(Cl)cc2)cc1	8.6%	u	x	10µM*
Cc1ccc(NC(=O)c2cc(C(=O)c3cc(Cl)ccc3O)cn(-c3ccc(C)cc3)c2=O)cc1	-5.6%	u	3.16µM*	-1.2%
CC(C)Cc1nc2cc(NS(=O)(=O)N(C)C)cc(C(=O)N3CCc4sccc4C3)c2n1C	x	-7.4%	x	-0.1%
Cc1ncc(CSc2nnnn2-c2ccccc2)c(N)n1	u	-6.4%	-24.2%	i
SMILES	AmpC detergent	Vaccinia Venus	AmpC inh no detg	Vaccinia mCherry
Cc1nn(-c2nnc(NC3CCCCC3)nn2)c(C)c1Br	100µM*	-19.2%	4.9%	-21.9%
O=C(NCc1ccncc1)c1cnn(-c2ncc3c(n2)-c2ccccc2CC3)c1C1CC1	x	-7.8%	x	i
O=C(c1cncs1)N(Cc1cc2cc3c(cc2nc1N1CCOCC1)CCC3)CC1CCCO1 (stereo not drawn)	x	-2.3%	x	-7.2%
CC(C)n1cnc2c(Nc3cccc(Cl)c3)nc(NCCCO)nc21	4.4%	10µM*	49.5%	u
O=C(O)COc1ccc(/C=N/NC(=O)c2ccc(-c3csc(Nc4ccc(Cl)cc4)n3)cc2)cc1	u	3.1%	-54.1%	-20.1%
Cc1cccc(C(=O)N[C@H](C(=O)Nc2ncc(C)s2)C(C)C)c1	3.7%	u	-53.5%	12.6µM*
Cc1ccc(C2CC(=O)C=C(O)C2)cc1 (stereo not drawn)	-14.3%	-4.0%	14.1µM*	x
O=C(c1ccco1)N1CCN(c2cc(=O)n(-c3ccc(Cl)cc3)c(=O)[nH]2)CC1	u	-6.1%	44.7µM*	11.0%
Cc1ccc(/C=[N+](/C)[O-])cc1	u	-13.0%	-12.2%	-2.3%
Cc1cn([C@H]2C[C@H](O)[C@@H](CCC(=O)NCc3ccccc3)O2)c(=O)[nH]c1=O	x	u	x	+
O=S(=O)(c1ccc(-c2nnc(SCc3nnc(-c4ccccc4)o3)o2)cc1)N1CCCC1	-5.1%	x	-9.3%	x
CC(C)[C@H]1COCCS(=O)(=O)N1Cc1ccccc1F	x	1µM*	x	u
C[C@@H]1CN(Cc2ccc3c(c2)CN(Cc2cccc(O)c2)CCO3)C[C@H](C)O1	x	-1.8%	x	-2.6%
COc1cc(C(=O)NNC(=O)NC2CCCCC2)cc(OC)c1OC	0.5%	-8.5%	0.251µM*	-15.8%
O=C(NCCCN1CCOCC1)c1cnn(-c2ncc3c(n2)-c2ccccc2CC3)c1C1CC1	x	-10.9%	x	-29.1%
COC(=O)CN1C(=O)CC(C)(C)S(=O)c2ccccc21 (stereo not drawn)	u	-0.3%	1.26µM*	-7.6%
O=C(CCn1c(=O)[nH]c2ccccc21)NCC1Cc2cc(Cl)cc(-c3ccncc3)c2O1 (stereo not drawn)	x	-17.1%	x	i
O=C(NCc1cccnc1)c1cnn(-c2nccc(-c3cccs3)n2)c1C1CC1	x	-11.9%	x	-27.2%
CCCCCCn1c(=O)n2n(c1=O)C[C@]1(OC(=O)NCC3CCCCC3)CN(S(=O)(=O)c3ccc(C)cc3)C[C@]1(O)C2	x	10µM*	x	u
COc1cc(C(=O)/C=C/c2cccnc2)c([N+](=O)[O-])cc1OC	0.6%	11.2µM*	-7.9%	12.6µM*
Cc1c(Nc2cc(N3CCOCC3)c3nonc3c2[N+](=O)[O-])c(=O)n(-c2ccccc2)n1C	-2.3%	x	-14.1%	x
Cc1sc2ncnc(Sc3ccccc3C(=O)O)c2c1C	-10.5%	-13.2%	-15.9%	-2.2%
Cc1coc2c1C(=O)C(=O)c1c-2ccc2c1CCCC2(C)C	-0.5%	11.2µM*!	10µM*	10µM*!
CCCCCCN1C[C@H](n2cc(COC(=O)c3ccccc3)nn2)[C@@H](O)C[C@@H]1c1ccc(OC)cc1	x	-14.1%	x	-4.2%
CC(C)c1nc2cccnc2n1C1CCN(C(=O)Cn2cccn2)CC1	x	4.0%	x	-10.3%
CCOC(=O)c1c(NC(=S)NC(=O)c2ccc(Cn3cc(Cl)cn3)o2)sc2c1CCC(C)C2 (stereo not drawn)	-2.6%	28.2µM*	-36.5%	20µM*
Cc1ccc2nc(N=C(N)N)nc(C)c2c1	-1.8%	-19.7%	10µM*	i
Cc1ccc(CSc2sc(C(=O)c3ccccc3)c(N)c2C#N)cc1	0.0%	-5.8%	10µM*	x
O=C(NCCO)c1cn(C2CCCN(Cc3cccc(C(F)(F)F)c3)C2)nn1 (stereo not drawn)	x	13.8%	x	-2.3%
